{"source": "PubChem BioAssay AID2156", "about": "(Johns Hopkins Ion Channel Center, 2009)", "note": "About 3,400 (1.1%) of roughly 310,000 compounds were called active. What follows is part of a selection rich in actives, with near analogues and random picks from the rest. A number with no mark means an inactive call.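 Rule for the calls: active = fluorescence ratio B-score at most minus 3 library SDs, with starting brightness B-score within 2 library SDs (cut at about -5.5 in these data); inactive = the rest, inconclusive results apart.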", "data": [{"biological_target": "Potassium voltage-gated channel subfamily KQT member 2 (Rattus norvegicus) (UniProt O88943)", "sequence (O88943 whole entry, looked up)": "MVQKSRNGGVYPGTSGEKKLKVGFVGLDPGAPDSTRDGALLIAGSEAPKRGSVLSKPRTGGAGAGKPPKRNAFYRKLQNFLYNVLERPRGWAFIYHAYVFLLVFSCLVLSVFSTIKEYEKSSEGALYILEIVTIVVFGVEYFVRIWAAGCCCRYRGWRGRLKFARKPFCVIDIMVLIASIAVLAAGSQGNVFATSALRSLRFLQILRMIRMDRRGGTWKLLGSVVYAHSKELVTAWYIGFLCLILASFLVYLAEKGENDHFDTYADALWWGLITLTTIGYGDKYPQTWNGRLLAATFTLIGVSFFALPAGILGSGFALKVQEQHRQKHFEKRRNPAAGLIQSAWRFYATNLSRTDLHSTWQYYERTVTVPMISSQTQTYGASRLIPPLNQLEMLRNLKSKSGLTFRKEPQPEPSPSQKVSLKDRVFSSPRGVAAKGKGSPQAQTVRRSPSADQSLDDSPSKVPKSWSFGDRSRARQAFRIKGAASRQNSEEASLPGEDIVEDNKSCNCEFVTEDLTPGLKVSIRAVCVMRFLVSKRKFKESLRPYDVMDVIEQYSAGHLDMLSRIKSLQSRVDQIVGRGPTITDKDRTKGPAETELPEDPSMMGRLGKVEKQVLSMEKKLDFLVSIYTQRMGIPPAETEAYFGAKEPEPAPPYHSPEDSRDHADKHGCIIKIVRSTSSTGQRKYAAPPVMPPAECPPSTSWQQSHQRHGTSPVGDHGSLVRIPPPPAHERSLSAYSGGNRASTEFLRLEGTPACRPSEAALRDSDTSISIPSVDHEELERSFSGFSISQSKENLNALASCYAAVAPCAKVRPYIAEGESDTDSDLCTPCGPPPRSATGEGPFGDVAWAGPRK", "experiment": "KCNQ2 channel blockers in CHO-K1 cells – cell-based, FluxOR thallium flux, B-score, primary screen (AID 2156)", "details": "20 min, at 10 µM; active compounds read low", "values": [{"molecule": "COc1cccc(CC(=O)Nc2nc(-c3ccc(OC)c(OC)c3)cs2)c1", "B-score": "inactive"}, {"molecule": "Cc1ccccc1N1CCN(CC(=O)NCc2ccc(Cl)cc2)CC1", "B-score": "-8.15 (active)"}, {"molecule": "COc1cc(C(O)c2nc3ccccc3n2C)cc(OC)c1OC", "note": "(stereo not given)", "B-score": -0.53}, {"molecule": "Nc1ccccc1SC(C[N+](=O)[O-])c1ccccc1", "note": "(stereo not given)", "B-score": "-7.63 (active)"}, {"molecule": "COCCNC(=O)COc1ccc(N(C)S(=O)(=O)c2ccc3ccccc3c2)cc1", "B-score": "inactive"}, {"molecule": "O=C(Nc1cc(Cl)ccc1N1CCOCC1)c1ccc(N2CCCC2=O)cc1", "B-score": "inactive"}, {"molecule": "Cc1ccc(S(=O)(=O)N2CCOCC2)cc1C(=O)Nc1ccccc1N1CCCC1", "B-score": "-6.63 (active)"}, {"molecule": "COc1ccccc1CCC(=O)NNC(=O)c1ccncc1", "B-score": -1.15}, {"molecule": "Cc1cc(Cl)c2oc(C(=O)N3CCC(O)(c4ccccc4)CC3)c(C)c2c1", "B-score": -2.12}, {"molecule": "COc1ccc(CNS(=O)(=O)c2cc3c4c(c2)CCN4C(=O)CC3)cc1", "B-score": -1.56}, {"molecule": "CC(=O)Nc1ccc(NC(=O)CSc2nnnn2C2CCCCC2)cc1", "B-score": -0.45}, {"molecule": "Cc1ccccc1NC(=O)Nc1ccccc1N1CCCCC1", "B-score": "inactive"}, {"molecule": "O=C(CNC(=O)C12CC3CC(CC(C3)C1)C2)OCC(=O)N1CCCCC1", "B-score": "inactive"}, {"molecule": "CC(=O)N1N=C(c2ccncc2)OC1(Cc1ccccc1)Cc1ccccc1", "B-score": "-7.53 (active)"}, {"molecule": "CCOc1ccc(CN(Cc2ccco2)C(c2cccs2)c2nnnn2C(C)(C)C)cc1", "note": "(stereo not given)", "B-score": "-6.35 (active)"}, {"molecule": "Cc1ccc(S(=O)(=O)N2CCN(C(=O)c3ccc(-n4cncn4)c([N+](=O)[O-])c3)CC2)cc1", "B-score": -0.29}, {"molecule": "CCc1noc(C)c1C(=O)N1CCCSC1=Nc1ccccc1OC", "B-score": "inactive"}, {"molecule": "COCCN1C(=O)c2oc3c(C)cc(C)cc3c(=O)c2C1c1cccc(O)c1", "note": "(stereo not given)", "B-score": "-6.4 (active)"}, {"molecule": "CC(C(=O)NCC1CCCCC1)N(C)Cc1cccc(Cl)c1", "note": "(stereo not given)", "B-score": "-6.94 (active)"}, {"molecule": "CCC(=O)N1CCN(c2ccccc2NC(=O)COc2cccc(C)c2C)CC1", "B-score": -4.29}, {"molecule": "O=C(NC1CCCCC1)c1ccc(-c2ccc(Cl)cc2)o1", "B-score": -3.97}, {"molecule": "Cc1onc(-c2ccccc2Cl)c1C(=O)OCC(=O)c1ccccc1", "B-score": -1.85}, {"molecule": "Cc1ccc(C(=O)C(C)OC(=O)Cc2n[nH]c(=O)c3ccccc23)cc1C", "note": "(stereo not given)", "B-score": "inactive"}, {"molecule": "CN1CCN(C2Cc3ccc(Cl)cc3Sc3ccc(F)cc32)CC1", "note": "(stereo not given)", "B-score": -4.84}, {"molecule": "CCOC(=O)N1CCN(C(=O)COc2ccc3oc4c(c3c2)CCCC4)CC1", "B-score": "inactive"}, {"molecule": "Cc1ccccc1OCc1nnc(SCC(=O)N2c3ccccc3Sc3ccc(Cl)cc32)o1", "B-score": "-7.73 (active)"}, {"molecule": "CCCCCCCCCCCCN1C(=O)CSC1c1cccnc1", "note": "(stereo not given)", "B-score": "-6.52 (active)"}, {"molecule": "Nc1ccccc1SCc1cc([N+](=O)[O-])cc2c1OCOC2", "B-score": -0.29}, {"molecule": "COc1ccccc1-c1nc(SC)n[nH]1", "B-score": -0.1}, {"molecule": "Cc1ccc(Cl)c(OCC(=O)N(C)CC(=O)Nc2ccc(N3CCOCC3)cc2)c1", "B-score": "inactive"}, {"molecule": "c1ccc(-c2nnc(SCc3nc4ccccc4[nH]3)o2)cc1", "B-score": "inactive"}, {"molecule": "CCOc1ccc(NS(=O)(=O)c2ccc(C(=O)NCC(c3ccccc3OC)N3CCCC3)cc2)cc1", "note": "(stereo not given)", "B-score": -1.58}, {"molecule": "C=CCOC(=O)C1=C(C)NC(C)=C(C(=O)OCC=C)C1c1cccs1", "B-score": -2.85}, {"molecule": "CC1(C)C=Cc2c(ccc3c2OC[C@@H](c2ccc(O)cc2O)C3)O1", "B-score": "-5.7 (active)"}, {"molecule": "CCc1ccc(CN2C(=O)c3ccccc3C2C(=O)NCC2CCCO2)cc1", "note": "(stereo not given)", "B-score": "inactive"}, {"molecule": "CN1/C(=C\\C(=O)c2oc3ccccc3c2N)C(C)(C)c2ccccc21", "B-score": -0.16}, {"molecule": "Cn1c(-c2ccc(F)cc2)cnc1SCC(=O)NNC(=O)Cc1ccccc1", "B-score": "inactive"}, {"molecule": "Cc1ccccc1C(=O)Nc1ccccc1NC(=O)c1ccccc1C", "B-score": "inactive"}, {"molecule": "COc1ccc2c(c1)O/C(=C\\c1ccccc1O)C2=O", "B-score": -0.61}, {"molecule": "CCOc1cc(N2CCOCC2)c(OCC)cc1NC(=O)c1ccc(C)s1", "B-score": "-6.48 (active)"}, {"molecule": "C=CS(=O)c1sc(Cl)c(N2CCOCC2)c1[N+](=O)[O-]", "note": "(stereo not given)", "B-score": "-15.5 (active)"}, {"molecule": "CCOc1ccc(CN(Cc2ccco2)S(=O)(=O)c2ccc(-n3cnnn3)c(OC)c2)cc1", "B-score": "inactive"}, {"molecule": "CCN1C(=O)/C(=c2\\s/c(=C3\\Sc4ccccc4N3C)c(=O)n2C)N(C)C1=S", "B-score": "inactive"}, {"molecule": "Cc1cc(NC(=O)C(C)N2C(=O)c3ccccc3S2(=O)=O)no1", "note": "(stereo not given)", "B-score": -0.8}, {"molecule": "Cc1ccc(S(=O)(=O)NNC(=S)NC(C)(C)C)cc1", "B-score": -0.78}, {"molecule": "COc1ccc(NC(=O)N2CCCC2C(=O)NCc2ccccc2Cl)cc1", "note": "(stereo not given)", "B-score": -1.43}, {"molecule": "COc1ccc(-c2nnc(SCC(=O)Nc3cccnc3Cl)n2C)cc1", "B-score": "inactive"}, {"molecule": "CC(=O)CC(CC(=O)NC1CCCCC1)c1ccccc1", "note": "(stereo not given)", "B-score": "inactive"}, {"molecule": "CCOc1ccc2ccccc2c1/C=N/NC(=O)c1c(C)cc(C)[nH]c1=O", "B-score": -2}, {"molecule": "CN1CCc2ccccc2C1Cc1ccccc1NC(=O)c1sc2ccccc2c1Cl", "note": "(stereo not given)", "B-score": "-6.56 (active)"}, {"molecule": "O=C(NCCS(=O)(=O)N1CCN(c2ccc(F)cc2)CC1)c1ccc2c(c1)OCO2", "B-score": "inactive"}, {"molecule": "COc1ccc(C(CNC(=O)COc2ccc([N+](=O)[O-])cc2)N2CCCCC2)cc1", "note": "(stereo not given)", "B-score": -0.69}, {"molecule": "Cc1nc(-c2ccc(F)cc2)c(CC(=O)Nc2cccc(S(=O)(=O)N3CCOCC3)c2)s1", "B-score": -0.75}, {"molecule": "COc1ccc(COC(=O)NC(C(=O)O)c2ccccc2)cc1", "note": "(stereo not given)", "B-score": "inactive"}, {"molecule": "COc1ccccc1CCNC(=O)CN1C(=O)NC2(CCCC2)C1=O", "B-score": "inactive"}, {"molecule": "Cc1ccc(N2CC(C(=O)N3CCC4(CC3)CC(=O)c3ccccc3O4)CC2=O)cc1C", "note": "(stereo not given)", "B-score": "inactive"}, {"molecule": "Clc1ccc(CSc2nnc(/C=C/c3ccccc3)o2)c(Cl)c1", "B-score": -5.38}, {"molecule": "COc1cc(N)c(Cl)cc1C(=O)OCC(=O)c1ccc2c(c1)NC(=O)CO2", "B-score": "inactive"}, {"molecule": "O=C(NCC1CCCO1)c1cc(-c2ccccc2)nc2ccccc12", "note": "(stereo not given)", "B-score": "inactive"}, {"molecule": "Cc1ccc(S(=O)(=O)N2CCN(C(=O)Cc3sc(C)nc3-c3ccc(F)cc3)CC2)c(C)c1", "B-score": -0.7}, {"molecule": "COc1cccc(NC(=O)CN(C)C(=O)CSCc2nc3scc(-c4cccs4)c3c(=O)[nH]2)c1", "B-score": "inactive"}, {"molecule": "CCOC(=O)N1CCN(C(=O)c2ccccc2SCC(=O)NCC2CCCCC2)CC1", "B-score": "inactive"}, {"molecule": "CCN(CC)S(=O)(=O)c1ccc(N2CCOCC2)c(NC(=O)C2COc3ccccc3O2)c1", "note": "(stereo not given)", "B-score": "-6.56 (active)"}, {"molecule": "O=C(C1=C[C@H](c2ccc(C(F)(F)F)cc2)C[C@H](OCc2ccc(CO)cc2)O1)N1CCN(Cc2ccccc2)CC1", "B-score": -2.67}, {"molecule": "C=CCOc1ccc(/C=C/C(=O)OCC(=O)NC(C)c2ccc(F)cc2)cc1", "note": "(stereo not given)", "B-score": "inactive"}, {"molecule": "COc1ccccc1NC(=O)C(C)OC(=O)CC1CCCC1", "note": "(stereo not given)", "B-score": -1}, {"molecule": "CCOc1ccc(NC(=O)CN(C)C(=O)c2c(C)noc2C)cc1OCC", "B-score": -0.82}, {"molecule": "O=C(Nc1cccc(Cl)c1N1CCOCC1)c1ccc2c(c1)OCCO2", "B-score": "-6.48 (active)"}, {"molecule": "CCCOc1ccc(C2c3c(oc4cc(C)c(C)cc4c3=O)C(=O)N2CCCN2CCOCC2)cc1", "note": "(stereo not given)", "B-score": -0.39}, {"molecule": "Fc1ccccc1C(c1nnnn1Cc1ccc2c(c1)OCO2)N1CCN(Cc2ccccc2)CC1", "note": "(stereo not given)", "B-score": -1.43}, {"molecule": "Cc1ccc2nc(NC(=O)CSc3nc(=O)n(CCCN(C)C)c4c3CCC4)sc2c1", "B-score": "inactive"}, {"molecule": "O=C(O/N=C(/c1ccccc1)c1ccncc1)c1ccccc1[N+](=O)[O-]", "B-score": -1.04}, {"molecule": "COC(=O)[C@H](C)[C@H]1C[C@]1(C)[C@H](NC(=O)OCc1ccccc1)c1ccccc1", "B-score": -3.52}, {"molecule": "CC(C)n1c(NCc2c[nH]c3ccccc23)nc2ccccc21", "B-score": "-8.14 (active)"}, {"molecule": "CN(Cc1c(F)cccc1Cl)C(=O)CNC(=O)c1ccc2c(c1)OCO2", "B-score": -1.89}, {"molecule": "CCOC(=O)c1c(NC(=O)CN2C(=O)NC3(CCC(C)CC3)C2=O)sc(C)c1CC", "note": "(stereo not given)", "B-score": "inactive"}, {"molecule": "Cc1ccc2nc(SCC(=O)Nc3cccc4ccccc34)nc(=O)n2c1", "B-score": -0.48}, {"molecule": "O=C(CN1CCN(c2ccc(O)cc2)CC1)Nc1cc(S(=O)(=O)N2CCOCC2)ccc1Cl", "B-score": -0.82}, {"molecule": "Cc1cc(C)c(NC(=O)C[N+](C)(C)CC(O)COc2cccc3ccccc23)c(C)c1", "note": "(stereo not given)", "B-score": "inactive"}, {"molecule": "O=C(CCN1C(=O)C2CCCCC2C1=O)Nc1ccc(OC(F)F)cc1", "note": "(stereo not given)", "B-score": -1.21}, {"molecule": "CC(C)CN(C(=O)COC(=O)c1ccc2ccccc2c1)c1c(N)n(Cc2ccccc2)c(=O)[nH]c1=O", "B-score": "inactive"}, {"molecule": "Cc1ccc(SCC(=O)c2cc(C)c(OC(=S)N(C)C)c(C)c2)cc1", "B-score": "-7.36 (active)"}, {"molecule": "Cc1ccc(S(=O)(=O)CC(=O)NC(C)c2ccccc2)cc1", "note": "(stereo not given)", "B-score": -0.01}, {"molecule": "Cc1ccc(O)c(CNc2nc3ccccc3n2C)c1", "B-score": "inactive"}, {"molecule": "Cc1ccc(C(=O)CSc2ccccc2C(=O)O)cc1", "B-score": "inactive"}, {"molecule": "CCc1noc(C)c1C(=O)Nc1nc(-c2ccccc2)cs1", "B-score": -0.22}, {"molecule": "Cc1cc2nc3n(c2cc1C)CC1CC(C(=O)NCCC(C)C)N(C)C31", "note": "(stereo not given)", "B-score": "inactive"}, {"molecule": "CN(CC(=O)Nc1ccccc1Cl)C(=O)c1ccccc1SCC(=O)N1CCCC1", "B-score": -0.59}, {"molecule": "Cc1ccc(C)c(OCCC(=O)Nc2cccc(S(=O)(=O)N3CCCC3)c2)c1", "B-score": "inactive"}, {"molecule": "O=C(Nc1ccccc1N1CCOCC1)c1csc2c1CCCC2", "B-score": -4.47}]}]}
